# Test results: the supplement of paper PMC10037445
# ± gives the standard deviation of the averaged measurements. Over roughly 2,900 compounds, “NF-kB SEAP reporter activity, fold change vs agonist alone” has its median near 0.99; the highest 2% begin near 2.6. For the sample, the highest values were picked, then their nearest neighbours and some compounds at random.
# Experiments:
# [1] = test system: RAW-Dual; test: NF-kB SEAP reporter activity, fold change vs agonist alone; higher = enhanced NF-kB activity
# Procedure, shortened: (§1)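 Supernatant from RAW-Dual macrophages was read after 20 hours for IRF by QuantiLuc luminescence and for NF-κB by QuantiBlue absorbance at 620 nm. The cells (50,000 cells/well in DMEM, 384-well plates, 37 °C, 5% CO2) had received 50 nL of library stock by pin tool and, 1 h later, a PRR agonist. Reporter activity is expressed relative to agonist-alone wells as fold change, and wells were flagged cytotoxic if IncuCyte confluency was under 70% of agonist controls in both mask sets.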
# [2] = test system: RAW-Dual; test: NF-kB SEAP reporter activity, fold change vs agonist alone; cytotoxicity flag (confluency mask): not cytotoxic; higher = enhanced NF-kB activity
# Procedure, shortened: as §1
# [3] = test system: RAW-Dual; test: NF-kB SEAP reporter activity, fold change vs agonist alone; cytotoxicity flag (confluency mask): cytotoxic (confluency <70% of control); higher = enhanced NF-kB activity
# Procedure, shortened: as §1
# [4] = library stock concentration (final ~1000-fold dilution): 10 mM water, cytotoxicity flag (confluency mask): not cytotoxic, agonist: Imiquimod (TLR7) […]
# [5] = library stock concentration (final ~1000-fold dilution): 10 mM water, cytotoxicity flag (confluency mask): not cytotoxic, agonist: MPLA (TLR4) […]
# [6] = agonist: ODN 1826 (TLR9) 0.5 ug/mL
# [7] = agonist: Pam2CSK4 (TLR2/6) 0.1 ug/mL
# [8] = agonist: Pam3CSK4 (TLR2/1) 0.1 ug/mL
# [9] = library stock concentration (final ~1000-fold dilution): 10 mM, cytotoxicity flag (confluency mask): not cytotoxic, agonist: Imiquimod (TLR7) […]
# [10] = library stock concentration (final ~1000-fold dilution): 10 mM, cytotoxicity flag (confluency mask): not cytotoxic, agonist: MPLA (TLR4) […]
structure (smiles),measurement,setting,value
CCOc1ccc(CC2NC(=O)CCSSCC(C(=O)N3CCCC3C(=O)NC(CCCN)C(=O)NCC(N)=O)NC(=O)C(CC(N)=O)NC(=O)C(C(C)O)NC(=O)C(C(C)CC)NC2=O)cc1 (stereo not drawn),NF-kB SEAP reporter activity,[1]; [4],0.981
same,NF-kB SEAP reporter activity,[1]; [5],1.06
CCOc1ccc(CC2NC(=O)CCSSCC(C(=O)N3CCCC3C(=O)NC(CCCN)C(=O)NCC(N)=O)NC(=O)C(CC(N)=O)NC(=O)C(C(C)O)NC(=O)C(C(C)CC)NC2=O)cc1 (stereo not drawn) (library stock concentration (final ~1000-fold dilution): 10 mM water),NF-kB SEAP reporter activity,[2]; agonist: LPS (TLR4) 0.1 ug/mL,1.22
same,NF-kB SEAP reporter activity,[2]; [6],1.15
same,NF-kB SEAP reporter activity,[2]; [7],1.22
same,NF-kB SEAP reporter activity,[2]; [8],1.02
COc1cc2c(cc1OC)C(=O)C(CC1CCN(Cc3ccccc3)CC1)C2.Cl (stereo not drawn) (library stock concentration (final ~1000-fold dilution): 10 mM water),NF-kB SEAP reporter activity,[2]; agonist: LPS (TLR4) 0.1 ug/mL,1.35
same,NF-kB SEAP reporter activity,[2]; [6],1.16
same,NF-kB SEAP reporter activity,[2]; [7],1.28
same,NF-kB SEAP reporter activity,[2]; [8],1.29
COc1cc2c(cc1OC)C(=O)C(CC1CCN(Cc3ccccc3)CC1)C2.Cl (stereo not drawn),NF-kB SEAP reporter activity,[1]; [4],0.84
same,NF-kB SEAP reporter activity,[1]; [5],1.08
COC(=O)NC(C(=O)NC(Cc1ccccc1)C(O)CN(Cc1ccc(-c2ccccn2)cc1)NC(=O)C(NC(=O)OC)C(C)(C)C)C(C)(C)C.O=S(=O)(O)O (stereo not drawn),NF-kB SEAP reporter activity,[1]; [9],2.01
same,NF-kB SEAP reporter activity,[1]; [10],1.56
COC(=O)NC(C(=O)NC(Cc1ccccc1)C(O)CN(Cc1ccc(-c2ccccn2)cc1)NC(=O)C(NC(=O)OC)C(C)(C)C)C(C)(C)C.O=S(=O)(O)O (stereo not drawn) (library stock concentration (final ~1000-fold dilution): 10 mM),NF-kB SEAP reporter activity,[2]; agonist: LPS (TLR4) 0.1 ug/mL,1.54
same,NF-kB SEAP reporter activity,[2]; [6],2.67
same,NF-kB SEAP reporter activity,[2]; [7],1.47
same,NF-kB SEAP reporter activity,[2]; [8],1.68
CC(C)CC(NC(=O)C(Cc1ccccc1)CC(O)C(Cc1ccccc1)NC(=O)OC(C)(C)C)C(=O)NC(Cc1ccccc1)C(N)=O (stereo not drawn) (library stock concentration (final ~1000-fold dilution): 10 mM),NF-kB SEAP reporter activity,[2]; agonist: LPS (TLR4) 0.1 ug/mL,1.25
same,NF-kB SEAP reporter activity,[2]; [6],0.998
same,NF-kB SEAP reporter activity,[2]; [7],0.929
same,NF-kB SEAP reporter activity,[2]; [8],0.958
CC(C)CC(NC(=O)C(Cc1ccccc1)CC(O)C(Cc1ccccc1)NC(=O)OC(C)(C)C)C(=O)NC(Cc1ccccc1)C(N)=O (stereo not drawn),NF-kB SEAP reporter activity,[1]; [9],0.843
same,NF-kB SEAP reporter activity,[1]; [10],1.02
COC(=O)NC(C(=O)NC(Cc1ccccc1)C(O)CN(Cc1ccc(-c2ccccn2)cc1)NC(=O)C(NC(=O)OC)C(C)(C)C)C(C)(C)C (stereo not drawn),NF-kB SEAP reporter activity,[1]; [10],0.961
COC(=O)NC(C(=O)NC(Cc1ccccc1)C(O)CN(Cc1ccc(-c2ccccn2)cc1)NC(=O)C(NC(=O)OC)C(C)(C)C)C(C)(C)C (stereo not drawn) (library stock concentration (final ~1000-fold dilution): 10 mM),NF-kB SEAP reporter activity,[2]; agonist: LPS (TLR4) 0.1 ug/mL,1.03
same,NF-kB SEAP reporter activity,[2]; [6],1.02
same,NF-kB SEAP reporter activity,[2]; [7],1.11
same,NF-kB SEAP reporter activity,[2]; [8],0.79
CC(C)C1=CC2=CCC3C(C)(C(=O)O)CCCC3(C)C2CC1 (stereo not drawn),NF-kB SEAP reporter activity,[1]; [10],1.07
CC(C)C1=CC2=CCC3C(C)(C(=O)O)CCCC3(C)C2CC1 (stereo not drawn) (library stock concentration (final ~1000-fold dilution): 10 mM),NF-kB SEAP reporter activity,[2]; agonist: LPS (TLR4) 0.1 ug/mL,0.876
same,NF-kB SEAP reporter activity,[2]; [6],0.965
same,NF-kB SEAP reporter activity,[2]; [7],1.03
same,NF-kB SEAP reporter activity,[2]; [8],0.83
CC(C)CC(=O)NC(C(=O)NC(C(=O)NC(CC(C)C)C(O)CC(=O)NC(C)C(=O)NC(CC(C)C)C(O)CC(=O)O)C(C)C)C(C)C (stereo not drawn),NF-kB SEAP reporter activity,[1]; [9],1.01
same,NF-kB SEAP reporter activity,[1]; [10],1
CC(C)CC(=O)NC(C(=O)NC(C(=O)NC(CC(C)C)C(O)CC(=O)NC(C)C(=O)NC(CC(C)C)C(O)CC(=O)O)C(C)C)C(C)C (stereo not drawn) (library stock concentration (final ~1000-fold dilution): 10 mM),NF-kB SEAP reporter activity,[2]; agonist: LPS (TLR4) 0.1 ug/mL,0.983
same,NF-kB SEAP reporter activity,[2]; [6],0.596
same,NF-kB SEAP reporter activity,[2]; [7],1
same,NF-kB SEAP reporter activity,[2]; [8],0.967
CCOCc1nc2c(N)nc3ccccc3c2n1CC(C)(C)O,NF-kB SEAP reporter activity,"[1]; library stock concentration (final ~1000-fold dilution): 3.2 mM, cytotoxicity flag (confluency mask): not cytotoxic, agonist: Imiquimod (TLR7) […]",1.27
same,NF-kB SEAP reporter activity,"[1]; library stock concentration (final ~1000-fold dilution): 3.2 mM, cytotoxicity flag (confluency mask): not cytotoxic, agonist: MPLA (TLR4) […]",2.17
CCOCc1nc2c(N)nc3ccccc3c2n1CC(C)(C)O (library stock concentration (final ~1000-fold dilution): 3.2 mM),NF-kB SEAP reporter activity,[2]; agonist: LPS (TLR4) 0.1 ug/mL,3.55
same,NF-kB SEAP reporter activity,[2]; [6],1.69
same,NF-kB SEAP reporter activity,[2]; [7],0.415
same,NF-kB SEAP reporter activity,[2]; [8],0.673
CC(=O)NC1C(NC(=N)N)C=C(C(=O)O)OC1C(O)C(O)CO (stereo not drawn),NF-kB SEAP reporter activity,[1]; [4],0.917
same,NF-kB SEAP reporter activity,[1]; [5],1.03
CC(=O)NC1C(NC(=N)N)C=C(C(=O)O)OC1C(O)C(O)CO (stereo not drawn) (library stock concentration (final ~1000-fold dilution): 10 mM water),NF-kB SEAP reporter activity,[2]; agonist: LPS (TLR4) 0.1 ug/mL,1.37
same,NF-kB SEAP reporter activity,[2]; [6],1.17
same,NF-kB SEAP reporter activity,[2]; [7],1.19
same,NF-kB SEAP reporter activity,[2]; [8],1.07
O=c1cc(-c2cccc3c2Sc2ccccc2S3)oc(N2CCOCC2)c1,NF-kB SEAP reporter activity,[1]; [9],1.04
same,NF-kB SEAP reporter activity,[1]; [10],2.17
O=c1cc(-c2cccc3c2Sc2ccccc2S3)oc(N2CCOCC2)c1 (library stock concentration (final ~1000-fold dilution): 10 mM),NF-kB SEAP reporter activity,[2]; agonist: LPS (TLR4) 0.1 ug/mL,2.66
same,NF-kB SEAP reporter activity,[2]; [6],0.715
same,NF-kB SEAP reporter activity,[2]; [7],0.748
same,NF-kB SEAP reporter activity,[2]; [8],0.948
CC1CN(CC(=O)Nc2ccc3c(c2)Cc2cccc(-c4cc(=O)cc(N5CCOCC5)o4)c2S3)CC(C)O1 (stereo not drawn),NF-kB SEAP reporter activity,[1]; [9],1.54
same,NF-kB SEAP reporter activity,[1]; [10],2.82
CC1CN(CC(=O)Nc2ccc3c(c2)Cc2cccc(-c4cc(=O)cc(N5CCOCC5)o4)c2S3)CC(C)O1 (stereo not drawn) (library stock concentration (final ~1000-fold dilution): 10 mM),NF-kB SEAP reporter activity,[2]; agonist: LPS (TLR4) 0.1 ug/mL,5.33
same,NF-kB SEAP reporter activity,[2]; [6],0.922
same,NF-kB SEAP reporter activity,[2]; [7],1.36
same,NF-kB SEAP reporter activity,[2]; [8],1.99
CNC(=O)C(Cc1c[nH]c2ccccc12)NC(=O)C(CC(=O)NO)CC(C)C (stereo not drawn),NF-kB SEAP reporter activity,[1]; [9],1.04
same,NF-kB SEAP reporter activity,[1]; [10],1.23
CNC(=O)C(Cc1c[nH]c2ccccc12)NC(=O)C(CC(=O)NO)CC(C)C (stereo not drawn) (library stock concentration (final ~1000-fold dilution): 10 mM),NF-kB SEAP reporter activity,[2]; agonist: LPS (TLR4) 0.1 ug/mL,0.932
same,NF-kB SEAP reporter activity,[2]; [6],0.999
same,NF-kB SEAP reporter activity,[2]; [7],1.03
same,NF-kB SEAP reporter activity,[2]; [8],1.01
CN1C2CCCC1CC(NC(=O)c1nn(C)c3ccccc13)C2.Cl (stereo not drawn),NF-kB SEAP reporter activity,[1]; [4],0.874
same,NF-kB SEAP reporter activity,[1]; [5],1
CN1C2CCCC1CC(NC(=O)c1nn(C)c3ccccc13)C2.Cl (stereo not drawn) (library stock concentration (final ~1000-fold dilution): 10 mM water),NF-kB SEAP reporter activity,[2]; agonist: LPS (TLR4) 0.1 ug/mL,1.2
same,NF-kB SEAP reporter activity,[2]; [6],1.06
same,NF-kB SEAP reporter activity,[2]; [7],1.04
same,NF-kB SEAP reporter activity,[2]; [8],1.11
CC1(C)CCC2(NC(=O)C(C)(F)F)CCC3(C)C(C(=O)C=C4C5(C)C=C(C#N)C(=O)C(C)(C)C5CCC43C)C2C1 (stereo not drawn) (library stock concentration (final ~1000-fold dilution): 10 mM),NF-kB SEAP reporter activity,[3]; agonist: LPS (TLR4) 0.1 ug/mL,0.358 ± 0.053
same,NF-kB SEAP reporter activity,[3]; [6],0.173 ± 0.0087
same,NF-kB SEAP reporter activity,[3]; [7],0.0759 ± 0.018
same,NF-kB SEAP reporter activity,[3]; [8],0.163 ± 0.0017
CC1(C)CCC2(NC(=O)C(C)(F)F)CCC3(C)C(C(=O)C=C4C5(C)C=C(C#N)C(=O)C(C)(C)C5CCC43C)C2C1 (stereo not drawn),NF-kB SEAP reporter activity,"[1]; library stock concentration (final ~1000-fold dilution): 10 mM, cytotoxicity flag (confluency mask): cytotoxic (confluency <70% of control), agonist: Imiquimod (TLR7) […]",0.14 ± 0.006
same,NF-kB SEAP reporter activity,"[1]; library stock concentration (final ~1000-fold dilution): 10 mM, cytotoxicity flag (confluency mask): cytotoxic (confluency <70% of control), agonist: MPLA (TLR4) […]",0.254 ± 0.0072
C=CC(C)(/C=C/c1ccc(O)cc1)CCC=C(C)C (stereo not drawn) (library stock concentration (final ~1000-fold dilution): 10 mM),NF-kB SEAP reporter activity,[2]; agonist: LPS (TLR4) 0.1 ug/mL,0.878
same,NF-kB SEAP reporter activity,[2]; [6],1.02
same,NF-kB SEAP reporter activity,[2]; [7],0.934
same,NF-kB SEAP reporter activity,[2]; [8],1.16
C=CC(C)(/C=C/c1ccc(O)cc1)CCC=C(C)C (stereo not drawn),NF-kB SEAP reporter activity,[1]; [9],1.1
same,NF-kB SEAP reporter activity,[1]; [10],1.12
